Experimental data reported in PubChem BioAssay (NCATS).
Results filed as inconclusive are left out. Where a call stands in place of a potency, no number is given. Calls of active or inactive are those of the source. Unless noted, calls follow the shape of the dose curve; as a rule, active = well fitted curve in the direction sought with a large enough effect; inconclusive = small, poorly fitted or top-dose-only effect, or another doubt; inactive = no such curve, though single readings can be large; an effect the other way counts as inactive or inconclusive.

What was measured:
[1] = qHTS profiling of the MIPE4 collection as inhibitors of Plasmodium falciparum (DD2) proliferation (Rep 2) (AID 743346; call rule not given here); settings: P. falciparum Dd2 in erythrocytes, SYBR Green DNA, 72 h; at 28.5 µM unless noted
Method in brief: (§1)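 Parasite DNA was quantified by SYBR Green I fluorescence (ex 485, em 535 nm) after overnight lysis in saponin/Triton buffer at room temperature. Cultures at 0.3% parasitemia and 2.5% hematocrit were first exposed to compound for 72 h at 37 C; signals were normalised to artemisinin (0.29 uM) and vehicle wells.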

[2] = qHTS profiling of the MIPE4 collection as inhibitors of Plasmodium falciparum (HB3) proliferation (AID 743347; call rule not given here); settings: P. falciparum HB3 in erythrocytes, SYBR Green DNA, 72 h; at 28.5 µM unless noted
Method in brief: as §1

[3] = High-throughput drug toxicity screening in the BPDCN cell line Gen2.2 (AID 1224824; call rule not given here;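 also: cells exposed to compounds for 48 h before reading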); settings: Gen2.2 BPDCN cells; at 45.8 µM (top of the series) unless noted
Method in brief: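 Gen2.2 cells (500/well) in phenol red-free RPMI with 10% FBS were exposed to compounds for 48 h at 37 °C, 5% CO2. Viability was read by CellTiter-Glo luminescence and normalized to DMSO (100%) and 9.2 uM bortezomib (0%).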

[4] = High-throughput drug toxicity screening in the BPDCN cell line Cal-1 (AID 1224825; call rule not given here); settings: Cal-1 BPDCN cell viability, qHTS; at 45.8 µM (top of the series) unless noted
Method in brief: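 Viability of the BPDCN line Cal-1 is measured as ATP-based luminescence (CellTiter-Glo) following 48 h incubation with compounds. Percent activity uses DMSO-treated wells as 100% and 9.2 uM bortezomib as 0%.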

[5] = qHTS assay for measurement of the activity of small molecule inhibitors on Zika virus induced Caspase-3 activity in human iPSC derived neural progenitor cells (hNPCs) (AID 1224857); also: nearly all actives have a fitted effect of over 65% in size; also: potency is read from the fitted curve at half-maximal effect
Method in brief: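 Cells were plated at 350 per well and grown 16 to 20 hours. Compound pretreatment lasted one hour, after which ZIKV (2 FFU/cell) was added for 6 hours. Percent inhibition was normalized between uninfected and infected controls.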

[6] = qHTS assay for measurement of the activity of small molecule inhibitors on Zika virus induced Caspase-3 activity in human astrocytoma cells (AID 1224859); also: potency is read from the fitted curve at half-maximal effect
Method in brief: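 Percent inhibition of virus-induced caspase-3/7 signal is calculated against uninfected and ZIKV-infected control cells. Cells are SNB-19, infected at 2 FFU/cell for 6 h after 1 h compound exposure.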

[7] = qHTS Screen of the MIPE 4.0 Collection Against Ewings Sarcoma (TC71) (AID 1259253); also: nearly all actives have a fitted effect of over 40% in size; also: potency is read from the fitted curve at half-maximal effect
Method in brief: (§2)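 Compound titrations go onto adherent log-phase cells 4 h after seeding, incubate 48 h at 37C, then CellTiter-Glo luminescence reports viability relative to DMSO and cell-free controls.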

[8] = qHTS Screen of the MIPE 4.0 Collection Against Ewings Sarcoma (EW8) (AID 1259255); also: nearly all actives have a fitted effect of over 35% in size; also: potency is read from the fitted curve at half-maximal effect
Method in brief: as §2

[9] = qHTS Screen of the MIPE 4.0 Collection Against Ewings Sarcoma (TC32) (AID 1259256); also: nearly all actives have a fitted effect of over 45% in size; also: potency is read from the fitted curve at half-maximal effect
Method in brief: as §2

[10] = qHTS assay to identify small molecule inhibitors of chordoma cells - UCH-1 (AID 1259355); also: nearly all actives have a fitted effect of over 55% in size
Method in brief: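 A 48hr growth-inhibition format: each drug tested at 15 concentrations together with added auranofin, camptothecin, doxorubicin, rubitecan and topotecan, with cell viability quantified as CellTiter-Glo luminescence.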

[11] = qHTS assay to identify small molecule inhibitors of chordoma cells - UCH-2 (AID 1259356)
[12] = P-glycoprotein substrates identified in KB-8-5-11 adenocarcinoma cell line, qHTS therapeutic library screen (AID 1346987); also: nearly all actives have a fitted effect of over 65% in size
Method in brief: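 In this qHTS, P-gp-rich KB-8-5-11 cells received library compounds across a concentration range. Viability was quantified by luminescence after 72 h at 37 degree C.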

[13] = Natriuretic polypeptide receptor (hNpr1) antagonism - Pilot counterscreen GloSensor control cell line (AID 1347045; calls by dose curve)
Method in brief: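 HEK293 cGMP-sensor cells; 2% GloSensor reagent 2 h RT; LOPAC compounds in 1:5 titrations 30-50 min; 50 uM SNP 20 min; luminescence pre-read and post-read.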

[14] = qHTS Screen of the MIPE 4.0 Collection Against Ewings Sarcoma (RDES) (AID 1259252); also: nearly all actives have a fitted effect of over 35% in size; also: potency is read from the fitted curve at half-maximal effect
Method in brief: as §2

[15] = Identifying Small Molecule Inhibitors of Pancreatic Cancer Stem Cells (SN12C, Adherent) (AID 1259358);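 also: potency is read from the fitted curve at half-maximal effect; cell survival measured after 48 h of compound exposure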
Method in brief: (§3)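 Viability is scored by CellTiter-Glo luminescence 48 h after dosing, expressed as percent activity against vehicle and no-cell references. Spheroid formats rely on cells cultured 14 days in stem cell media beforehand.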

[16] = Identifying Small Molecule Inhibitors of Pancreatic Cancer Stem Cells (SN12C, Spheroid) (AID 1259360); settings: Potency: SN12C spheroid viability
Method in brief: as §3

| SMILES | parasite growth, % of control (lower = inhibition) [1] [%] | growth, % of control [2] [%] | cell viability, % of control (lower = more cytotoxic) [3] [%] | viability (% of control) [4] [%] | Potency [5] | Potency [6] | Potency [7] | Potency [8] | Potency [9] | Potency [10] | Potency [11] | Potency [12] | Potency [13] | Potency [14] | Potency [15] | Potency [16] |
| --- | --- | --- | --- | --- | --- | --- | --- | --- | --- | --- | --- | --- | --- | --- | --- | --- |
| CC(C)(S)[C@@H](N)C(=O)O | 76.1 | 95.7 | 117 | 106 | inactive | inactive | inactive | inactive | inactive | inactive | inactive | inactive | – | – | – | – |
| O=C(c1ccccc1)c1ccc2n1CCC2C(=O)O (stereo unspecified) | 121 | 104 | 14.8 | 15.1 | 18.7 µM (active) | 16.6 µM (active) | 4.18 µM (active) | 6.62 µM (active) | 3.72 µM (active) | inactive | inactive | inactive | inactive | – | – | – |
| Cc1ccc(Nc2nccc(N(C)c3ccc4c(C)n(C)nc4c3)n2)cc1S(N)(=O)=O | – | – | 355 | 62.5 | inactive | inactive | – | inactive | – | – | – | inactive | – | 11.8 µM (active) | 18.7 µM (active) | inactive |
| CCC1=C(C)CN(C(=O)NCCc2ccc(S(=O)(=O)NC(=O)NC3CCC(C)CC3)cc2)C1=O (stereo unspecified) | 85.1 | 99.4 | 114 | 118 | inactive | inactive | inactive | inactive | inactive | – | inactive | – | – | – | – | – |
| CCN(CC)CCOc1ccc(Cc2ccccc2)cc1 | 36.4 | 84.7 | 158 | 100 | inactive | inactive | – | – | – | inactive | inactive | inactive | – | 18.7 µM (active) | – | – |
| CCC[C@@H]1C[C@@H](C(=O)N[C@@H]([C@H]2O[C@H](SC)[C@H](O)[C@@H](O)[C@H]2O)[C@@H](C)O)N(C)C1 | 67.1 | 66.3 | 191 | 114 | inactive | inactive | – | inactive | inactive | – | inactive | inactive | – | inactive | – | – |
| CN(C)C(=O)COC(=O)Cc1ccc(OC(=O)c2ccc(N=C(N)N)cc2)cc1 | 43 | 101 | 129 | 104 | inactive | inactive | – | – | 0.0469 µM (active) | inactive | inactive | inactive | – | 16.6 µM (active) | – | – |
| CC(C)[C@H](N)C(=O)OCCOCn1cnc2c(=O)[nH]c(N)nc21 | – | – | 57 | 28.8 | inactive | inactive | inactive | inactive | inactive | inactive | inactive | inactive | – | – | – | – |
| Cc1cccc(CN2CCN(C(c3ccccc3)c3ccc(Cl)cc3)CC2)c1 (stereo unspecified) | 22.6 | 9.08 | 156 | 94 | inactive | inactive | – | – | 13.2 µM (active) | inactive | inactive | – | – | 20.9 µM (active) | – | – |
